KCNQ2 pot = potentiators of rat KCNQ2 potassium channel; Potassium voltage-gated channel subfamily KQT member 2 (Rattus norvegicus), O88943; CHO-K1 KCNQ2, FluxOR thallium flux fluorescence; stronger effect = higher value; B-score at 10 µM; 310,000 compounds, 0.54% hits; AID 2239, 2010;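 active = fluorescence ratio B-score at least 3 SD of library B-scores, with initial fluorescence B-score within 3 of them, cut at about 5.3 in these data; same plate scores as AID 2156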;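 note: B-score of peak minus minimum over baseline fluorescence ratio after K+ and Tl+ stimulus; positive B-score means potentiation of KCNQ2 with more thallium influx and brighter signal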
Target sequence (O88943 whole entry, looked up): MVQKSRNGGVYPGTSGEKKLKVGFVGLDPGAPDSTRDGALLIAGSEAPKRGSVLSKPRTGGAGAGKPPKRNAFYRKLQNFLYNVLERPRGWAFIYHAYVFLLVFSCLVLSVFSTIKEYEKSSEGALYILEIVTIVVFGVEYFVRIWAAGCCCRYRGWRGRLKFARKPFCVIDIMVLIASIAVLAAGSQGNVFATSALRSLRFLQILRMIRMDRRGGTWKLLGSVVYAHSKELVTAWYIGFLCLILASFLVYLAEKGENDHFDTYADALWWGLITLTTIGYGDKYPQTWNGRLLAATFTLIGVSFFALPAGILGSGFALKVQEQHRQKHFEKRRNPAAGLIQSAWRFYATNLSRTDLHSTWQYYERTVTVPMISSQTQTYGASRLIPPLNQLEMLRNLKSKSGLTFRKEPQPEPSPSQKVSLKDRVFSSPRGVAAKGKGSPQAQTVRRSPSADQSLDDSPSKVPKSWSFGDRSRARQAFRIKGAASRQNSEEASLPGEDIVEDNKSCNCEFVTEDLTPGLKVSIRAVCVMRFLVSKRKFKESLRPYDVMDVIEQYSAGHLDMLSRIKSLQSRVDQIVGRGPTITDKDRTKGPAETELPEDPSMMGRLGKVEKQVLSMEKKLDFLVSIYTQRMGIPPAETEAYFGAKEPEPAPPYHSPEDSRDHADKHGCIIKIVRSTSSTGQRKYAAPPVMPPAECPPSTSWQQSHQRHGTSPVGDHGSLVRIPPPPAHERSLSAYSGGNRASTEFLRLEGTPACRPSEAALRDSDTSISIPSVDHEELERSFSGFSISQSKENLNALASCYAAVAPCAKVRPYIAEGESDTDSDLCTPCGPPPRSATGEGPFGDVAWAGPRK
KCNQ2 block = rat KCNQ2 potassium channel inhibitors, primary screen, cell-based, CHO-K1, FluxOR thallium flux, B-score | 20 min; stronger effect = lower value | B-score at 10 µM | 310,000 compounds, 1.1% hits;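 active = fluorescence ratio B-score at most minus 3 library SDs, with starting brightness B-score within 2 library SDs, cut at about -5.5 in these data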
* marks the source's active call; other numbers are inactive results; i = inactive; . = no result shown. Only some compounds are listed: those with a hit (about 1.6% of all), similar ones and a draw of the others.

SMILES | KCNQ2 pot | KCNQ2 block
CC1CCc2sc(-c3n[nH]c(=S)o3)cc2C1 (centres undefined) | 2.7 | i
COc1ccc(CN2C(=O)c3ccccc3C2=O)cc1C(=O)O | . | i
NS(=O)(=O)c1ccc(CCNC(c2ccccc2)c2ccccc2)cc1 | 0.51 | i
O=C(Nc1nnc(-c2ccc(F)cc2)o1)c1cc(Cl)sc1Cl | 16* | i
O=C(Nc1ccccc1N1CCCCC1)c1ccc(N2C(=O)c3ccccc3C2=O)cc1 | 1.6 | i
Oc1ccc(CN2CCCCC2)c2cccnc12 | 0.21 | i
CC(=O)Nc1ccc(NC(=O)C2CC(=O)N(c3ccccc3Cl)C2)cc1 (centres undefined) | 21* | i
COc1ccccc1-c1ccc(SCc2ccc([N+](=O)[O-])cc2)nn1 | . | i
Cc1cccc(NC(=O)c2ccc3c(c2)CCN3S(C)(=O)=O)c1 | 0.5 | i
Clc1nnc(NN=C2CCCC2)c2ccccc12 | 9.5* | i
Cc1ccc(S(=O)(=O)NCc2ccccc2)cc1C(=O)N1CC(C)CC(C)C1 (centres undefined) | -6 | -6*
COc1ccc(CN(C)C(=O)c2cc(-c3ccccc3)nc3ccc(C)cc23)c(OC)c1OC | -5.7 | -5.7*
CC(C)[C@H](NC(=O)NC1CCCC1)C(=O)O | 0.19 | i
CC1CCc2c(nc3ncnn3c2N2CCN(c3ccccc3)CC2)C1 (centres undefined) | 1.3 | i
CC(C)(C)NC(=O)C(=O)NNC(=O)c1ccc(C(C)(C)C)cc1 | 12* | i
COc1ccc(N(CC(=O)Nc2ccc3c(c2)OCCO3)S(=O)(=O)c2c(C)noc2C)cc1 | 2.1 | i
COc1ccc(-n2c(C)cc(/C=C3\SC(=S)NC3=O)c2C)cc1 | . | i
CN(CC1CCCN(CCc2cccc(C(F)(F)F)c2)C1)C(=O)c1cc2ccccc2o1 (centres undefined) | -7 | -7*
Cc1ccc(Cl)cc1N1CCN(C(=O)c2cn(C)c(=O)c3c2c2ccccc2n3C)CC1 | -7.5 | -7.5*
O=C(c1ccc(COc2ccccc2Cl)o1)N1CCN(c2ccccc2)CC1 | -6 | -6*
CO/N=C(\Cn1ncc(N2CCCC2)c(Br)c1=O)c1ccc(Cl)cc1 | . | i
Cc1ccc(CSCCNC(=O)CSCc2ccc([N+](=O)[O-])cc2)cc1 | . | i
COCCNC(=S)N/N=C(\C)c1ccc(Cl)s1 | 1.5 | i
OC1CCN(c2ncnc3c2nnn3Cc2c(F)cccc2Cl)CC1 | 1.4 | i
O=C1CC(N2CCN(c3ccc(O)cc3)CC2)C(=O)N1c1ccc2c(c1)OCO2 (centres undefined) | 0.73 | i
SMILES | KCNQ2 pot | KCNQ2 block
CCc1cccc(NC(=O)Nc2ccc3c(c2)OCO3)c1 | 1.8 | i
N#Cc1ccc(CSc2nnc(-c3ccccc3)n2Cc2ccco2)cc1 | . | i
Cc1ccc(C(=O)O/N=C2\CCCc3ccccc32)cc1 | . | i
Cc1ccc(-c2nnn(CC(=O)N(CCN3CCOCC3)C(C(=O)NC(C)(C)C)c3ccc(C)o3)n2)cc1 (centres undefined) | -6 | -6*
O=C(O)C(=O)/C(=C\c1cccc(Cl)c1)c1ccc2ccccc2n1 | . | i
COc1cccc(/C=N/n2c(-c3ccco3)nc3ccccc3c2=O)c1OC | . | i
Cc1ccn(CCC(=O)O)n1 | . | i
CCOc1ccc(Cc2c(Cl)nc(N)nc2Cl)cc1 | . | i
O=C(Nc1ccccc1-c1ccccc1)c1ccccc1Br | -6.3 | -6.3*
O=C(COC(=O)c1cc(S(=O)(=O)N2CCOCC2)ccc1O)NCC1CCCO1 (centres undefined) | 0.91 | i
COc1ccc(CCNC(=O)c2cc(C(=O)c3cc(C)ccc3O)cn(CCc3ccc(OC)cc3)c2=O)cc1 | -7.3 | -7.3*
O=C(CN(c1ccc(Cl)cc1)S(=O)(=O)c1ccccc1)N1CCN(c2ccccc2)CC1 | -7.4 | -7.4*
COc1ccc(C=O)cc1Cn1ccnc1 | . | i
CCCn1c(N)c(C(=O)CN2CCc3ccccc3C2)c(=O)n(C)c1=O | . | i
CCCNC(=O)C(=O)Nc1ccc2c(c1)N(S(=O)(=O)c1cccs1)CCC2 | . | i
O=C(Nc1ccc(S(=O)(=O)Nc2nccs2)cc1)c1cccc(F)c1 | . | i
COC(=O)c1cn(C(=O)c2cccc(C)c2)c2ccccc12 | . | i
CC1CCN(C(=S)SCc2nc(N)nc(Nc3ccccc3)n2)CC1 | . | i
Cc1ccc2c(c1)N(C(=O)CCC(=O)Nc1ccccc1Br)CC(C)O2 (centres undefined) | . | i
O=C(O)c1ccc(S(=O)(=O)c2ccc3c(c2)C(=O)N(c2ccc(O)cc2)C3=O)cc1 | 1.8 | i
Cc1ccc(CNC(=S)NC2CCC(C(C)(C)C)CC2)cc1 (centres undefined) | -6.9 | -6.9*
Cc1ccc(OCC(=O)NC(C)c2ccccc2)cc1 (centres undefined) | . | i
CCCC/C=C/[C@H](c1ccccc1)[C@H](CO)Cc1cccnc1 | -5.7 | -5.7*
Cc1ccc2nc(-c3ccccc3)cc(C(=O)NCC(c3ccco3)N(C)C)c2c1 (centres undefined) | -5.8 | -5.8*
Cc1cc(C(=O)CSc2nc3ccccc3[nH]2)c(C)n1CC1CCCO1 (centres undefined) | -5.6 | -5.6*
SMILES | KCNQ2 pot | KCNQ2 block
O=C(CSC(=S)N1CCCCC1)Nc1nc(-c2ccccc2)c(-c2ccccc2)o1 | . | i
Cc1ccc(S(=O)(=O)NC(=O)NCCCN2CCOCC2)cc1 | 0.15 | i
Cc1ccc(/C=N/NC(=O)c2cc(-c3ccccc3)nc3ccccc23)o1 | 0.13 | i
CC(C)Cc1csc(NC(=O)C(C)C)c1C(=O)O | 1 | i
CCSC1=NCCN1C(=O)Cc1ccc(-c2ccccc2)cc1 | 1.1 | i
COc1ccc(-c2noc(-c3ccccc3F)n2)cc1 | 0.05 | i
N#Cc1nc(COc2ccccc2)oc1N1CCN(c2cccc(Cl)c2)CC1 | -5.9 | -5.9*
COc1cc(/C=C(/NC(=O)c2ccccc2)C(=O)Nc2ccc(O)cc2)c([N+](=O)[O-])cc1OC | 0.84 | i
Cn1c(=O)cc(N)n(Cc2ccccc2)c1=O | . | i
Cc1cc(C)c2c(=O)n(CC(=O)NC3CCCC3)sc2n1 | 4.2 | i
CN(C)c1cccc(C(=O)NC2CCCc3ccccc32)c1 (centres undefined) | -6.5 | -6.5*
Cc1nc2c(cc1NC(=O)C(C)(C)C)nc(C)n2Cc1ccccc1 | 7.3* | i
CCn1c(CNc2cccc(Cl)c2)nnc1SCC(=O)OC1CCCCC1 | . | i
CC(C)CC(NC(=O)c1cccs1)c1nnc(SCc2ccc(Cl)c(Cl)c2)n1C (centres undefined) | . | i
COc1ccc(-c2nn(-c3ccccc3)cc2C(=O)NC(=S)Nc2cc(Cl)ccc2Cl)cc1 | -7.7 | -7.7*
O=C(CCc1ccccc1)Nc1nnc(-c2ccc3c(c2)OCCO3)o1 | . | i
Cc1ccc(S(=O)(=O)CC2CSc3nnc(C)c(=O)n32)cc1 (centres undefined) | 0.3 | i
O=C(NCCCN1CCOCC1)c1cc(S(=O)(=O)N2CCN(c3ccccc3)CC2)ccc1Cl | . | i
